Experimental data taken from PubChem BioAssay (NCATS).
Inconclusive results are not listed. Calls of active or inactive are those of the source. Unless noted, calls follow the shape of the dose curve; as a rule, active = well fitted curve in the direction sought with a large enough effect; inconclusive = small, poorly fitted or top-dose-only effect, or another doubt; inactive = no such curve, though single readings can be large; an effect the other way counts as inactive or inconclusive.

How the values were obtained:
[1] = biological target: Lysosomal acid glucosylceramidase (Homo sapiens) (UniProt P04062); experiment: Glucocerebrosidase-p2 (AID 348; in the data active = potency below about 10 µM; also: potency is read from the fitted curve at half-maximal effect); details: purified GBA, blue fluorogenic substrate, 40 min
Lysosomal acid glucosylceramidase (Homo sapiens), sequence (P04062 whole entry, looked up): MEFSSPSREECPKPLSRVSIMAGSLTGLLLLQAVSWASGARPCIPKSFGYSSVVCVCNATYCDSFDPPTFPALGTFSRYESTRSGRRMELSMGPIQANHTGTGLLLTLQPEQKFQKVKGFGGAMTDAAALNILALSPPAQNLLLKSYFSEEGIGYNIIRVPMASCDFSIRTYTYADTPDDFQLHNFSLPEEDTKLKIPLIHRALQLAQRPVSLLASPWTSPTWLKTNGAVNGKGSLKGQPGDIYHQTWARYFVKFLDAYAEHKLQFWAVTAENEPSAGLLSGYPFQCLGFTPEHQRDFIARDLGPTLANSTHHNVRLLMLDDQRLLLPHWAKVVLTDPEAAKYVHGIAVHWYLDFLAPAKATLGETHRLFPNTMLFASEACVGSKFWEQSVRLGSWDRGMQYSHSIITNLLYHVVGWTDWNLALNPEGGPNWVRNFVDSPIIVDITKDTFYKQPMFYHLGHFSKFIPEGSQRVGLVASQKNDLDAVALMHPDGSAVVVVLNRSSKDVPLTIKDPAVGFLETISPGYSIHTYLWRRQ
In short: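 Normal human glucocerebrosidase (0.2 nM) with blue fluorogenic substrate (80 uM final) in citrate/phosphate pH 5.9 with 10mM sodium taurocholate, 0.01% tween-20; 40 min RT, NaOH/glycine stop; fluorescence Ex 365/Em 440; AC50 from a titration from 0.6 nM upwards.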

[2] = AP1 Signaling Pathway (AID 357; active = well fitted curve in either direction with a large enough effect, not every such curve was filed as active;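 also: ME-180 reporter cells stimulated with EGF at its EC50 level; % is scaled to controls: 0 for no effect and ±100 for the full control effect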); details: ME-180 AP-1-bla reporter, EGF-induced, beta-lactamase ratio, 5 h; at 7.69 µM (top of the series) unless noted
In short: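 Titration-series screen for positive or negative modulators of EC50 EGF-induced signaling in ME-180 cells carrying an AP-1-driven beta-lactamase reporter. After 5 hours at 37 degrees Celsius, CCF4 460nm/530nm emission ratio gave %Activity; AC50 values derived.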

[3] = NFAT Signaling Pathway (AID 444; active = well fitted curve in either direction with a large enough effect, not every such curve was filed as active;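 also: carbachol stimulus at about its EC50 of 1 µM final; % is scaled to controls: 0 for no effect and ±100 for the full control effect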); details: Jurkat NFAT-bla M1, carbachol, beta-lactamase ratio, 5 h; at 7.69 µM (top of the series) unless noted
In short: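 Read-out: CCF4 FRET ratio (460 nm/530 nm) after 1 h RT dye loading, used for %activity and AC50 from titration series. Cells: Jurkat NFAT-β-lactamase/M1 line, treated with compound plus 1 uM carbachol for 5 h, 37 °C.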

[4] = biological target: Glucocorticoid receptor (Homo sapiens) (UniProt P04150); experiment: GR-GFP Redistribution (AID 450;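 active = compounds whose dose series gives a full or clear partial fitted curve of increased nuclear translocation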; also: potency is read from the fitted curve at half-maximal effect); details: U2OS GR-GFP nuclear translocation, laser cytometry, 2 h
Glucocorticoid receptor (Homo sapiens), sequence (P04150 whole entry, looked up, the tested form may be a part): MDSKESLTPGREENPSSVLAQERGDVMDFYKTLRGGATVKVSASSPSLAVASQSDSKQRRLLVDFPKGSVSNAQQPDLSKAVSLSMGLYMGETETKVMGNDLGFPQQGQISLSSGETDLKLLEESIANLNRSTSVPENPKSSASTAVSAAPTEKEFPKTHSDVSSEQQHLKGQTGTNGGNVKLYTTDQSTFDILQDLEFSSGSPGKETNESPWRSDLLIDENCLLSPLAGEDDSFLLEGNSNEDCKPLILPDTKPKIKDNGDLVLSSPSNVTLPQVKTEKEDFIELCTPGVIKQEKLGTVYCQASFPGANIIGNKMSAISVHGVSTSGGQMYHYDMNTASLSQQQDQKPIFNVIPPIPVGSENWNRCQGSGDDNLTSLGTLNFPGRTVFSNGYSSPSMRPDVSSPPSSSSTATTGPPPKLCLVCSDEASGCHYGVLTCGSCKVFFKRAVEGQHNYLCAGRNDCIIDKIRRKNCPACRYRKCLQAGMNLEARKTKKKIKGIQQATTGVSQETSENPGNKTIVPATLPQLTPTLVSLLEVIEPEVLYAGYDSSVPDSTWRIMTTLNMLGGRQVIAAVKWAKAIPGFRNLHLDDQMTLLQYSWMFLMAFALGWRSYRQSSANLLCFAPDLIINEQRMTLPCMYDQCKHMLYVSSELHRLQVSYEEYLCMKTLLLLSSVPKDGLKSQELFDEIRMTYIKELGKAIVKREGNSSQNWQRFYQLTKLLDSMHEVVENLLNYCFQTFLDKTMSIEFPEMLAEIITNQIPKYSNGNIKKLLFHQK

[5] = biological target: Glucocorticoid receptor (Homo sapiens) (UniProt P04150); experiment: GR-EFC Redistribution (AID 451; calls by dose curve; also: potency is read from the fitted curve at half-maximal effect); details: CHO-K1 GR-EFC translocation, beta-gal luminescence, 2 h
In short: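 Translocation of GR-ED fusion to nuclear EA restores b-gal, read by luminescence after 1 h room-temperature detection. Engineered CHO-K1 biosensor cells, 1,000/well, exposed 2 h at 37 C to titrations up to 46 uM final.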

[6] = biological target: Mitogen-activated protein kinase 10 (Mus musculus) (UniProt Q61831); experiment: JNK3 AlphaScreen Assay (AID 530; active = well fitted curve in either direction with a large enough effect, not every such curve was filed as active;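 also: kinase came from lysate of stimulated human HepG2 cells; signal reports phosphorylation of biotinylated GST-cJun 1-79 at Ser73 with 10 µM ATP; % is scaled to controls: 0 for no effect and ±100 for the full control effect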); details: JNK3 lysate, c-Jun phosphorylation; series mostly up to 57.1 µM
In short: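 qHTS titrations with 15 min compound pre-incubation before adding ATP (10 uM final). Read-out: AlphaScreen of Ser73-phosphorylated biotin-GST-cJun using HepG2 lysate JNK3 activated by IL-1β and TNFα.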

[7] = biological target: 3',5'-cyclic-AMP phosphodiesterase 4B (Homo sapiens) (UniProt Q07343); experiment: qHTS Assay for Inhibitors of PDE-IV (AID 607; active = well fitted activation curve with a large enough effect in the main read-out, with a control signal flat, not every such curve was filed as active; also: % of control where 0% means no effect); details: HEK293 ACTOne CNG channel cells, membrane potential fluorescence; series mostly up to 22.9 µM
3',5'-cyclic-AMP phosphodiesterase 4B (Homo sapiens), sequence (Q07343 whole entry, looked up): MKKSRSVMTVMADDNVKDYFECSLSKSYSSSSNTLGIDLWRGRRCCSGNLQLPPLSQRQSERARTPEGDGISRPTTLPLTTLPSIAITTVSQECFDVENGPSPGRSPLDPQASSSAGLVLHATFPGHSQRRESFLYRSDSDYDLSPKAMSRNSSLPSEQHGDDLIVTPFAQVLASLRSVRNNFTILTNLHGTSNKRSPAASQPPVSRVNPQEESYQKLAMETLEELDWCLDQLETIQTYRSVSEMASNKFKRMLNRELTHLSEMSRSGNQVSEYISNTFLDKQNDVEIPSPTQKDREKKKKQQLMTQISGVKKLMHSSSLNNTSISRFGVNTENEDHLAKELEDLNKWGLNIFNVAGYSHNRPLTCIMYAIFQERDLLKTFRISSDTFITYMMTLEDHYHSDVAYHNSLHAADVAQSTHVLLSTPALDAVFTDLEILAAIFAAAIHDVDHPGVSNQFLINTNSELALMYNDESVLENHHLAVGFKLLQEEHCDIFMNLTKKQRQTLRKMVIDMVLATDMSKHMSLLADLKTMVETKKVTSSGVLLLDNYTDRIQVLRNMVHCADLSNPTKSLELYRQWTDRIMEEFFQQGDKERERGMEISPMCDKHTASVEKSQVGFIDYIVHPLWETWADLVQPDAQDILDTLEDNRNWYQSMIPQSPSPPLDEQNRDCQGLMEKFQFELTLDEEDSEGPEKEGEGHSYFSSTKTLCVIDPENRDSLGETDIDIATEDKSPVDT
In short: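 HEK293 ACTOne cells with CNG channel (1000/well), endogenous PDE4; membrane potential dye, compounds up to 22.9 uM final. Fluorescence Ex 535/Em 590; RO 20-1724 (100 uM final) as reference.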

[8] = biological target: Cytochrome P450 3A4 (Homo sapiens) (UniProt P08684); experiment: qHTS Assay for Activators of Cytochrome P450 3A4 (AID 885); details: recombinant CYP3A4, Luciferin-PPXE luminescence, 60 min; series mostly up to 57.1 µM; also: nearly all actives have a fitted effect of over 65% in size
Cytochrome P450 3A4 (Homo sapiens), sequence (P08684 whole entry, looked up): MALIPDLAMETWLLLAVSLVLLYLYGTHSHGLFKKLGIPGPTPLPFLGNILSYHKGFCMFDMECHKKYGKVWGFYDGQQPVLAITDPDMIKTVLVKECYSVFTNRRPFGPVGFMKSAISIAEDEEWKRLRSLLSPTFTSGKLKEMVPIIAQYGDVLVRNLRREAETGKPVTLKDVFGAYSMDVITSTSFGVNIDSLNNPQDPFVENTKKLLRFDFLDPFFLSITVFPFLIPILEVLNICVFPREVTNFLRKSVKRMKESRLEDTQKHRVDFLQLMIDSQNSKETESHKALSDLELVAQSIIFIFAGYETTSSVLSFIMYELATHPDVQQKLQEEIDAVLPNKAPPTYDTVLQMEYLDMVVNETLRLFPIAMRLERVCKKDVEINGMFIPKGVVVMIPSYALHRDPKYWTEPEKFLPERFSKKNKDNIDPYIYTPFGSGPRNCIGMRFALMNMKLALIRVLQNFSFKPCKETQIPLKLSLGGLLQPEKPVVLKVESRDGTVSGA
In short: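 Human CYP3A4 dealkylates Luciferin-PPXE to luciferin, which luciferase detection converts to light. Substrate was at its KM (25uM), buffer 200mM KPO4, reaction 60 min at RT.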

[9] = qHTS Assay for Lipid Storage Modulators (AID 1519; calls by dose curve); details: Drosophila S3 cells, BODIPY lipid droplet/cell ratio, laser cytometry, cells loaded with oleic acid; for activity change, negative = inhibition: at 57.5 µM (top of the series)
In short: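 Cells seeded at 5,000 per well were treated with compounds over a concentration series and loaded with oleic acid (400 uM, as added). Lipid droplet fluorescence (488 nm excitation, 500-530 nm channel) was read by laser-scanning cytometry and normalized to 20 uM Triacsin C.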

[10] = biological target: Dual specificity protein kinase CLK4 (Homo sapiens) (UniProt Q9HAZ1); experiment: qHTS Assay for Inhibitors of CDC-like Kinase 4 (Kinase-Glo Assay) (AID 1770); details: recombinant Clk4, Kinase-Glo ATP depletion luminescence; series mostly up to 66.7 µM; also: nearly all actives have a fitted effect of over 65% in size; also: potency is read from the fitted curve at half-maximal effect
Dual specificity protein kinase CLK4 (Homo sapiens), sequence (Q9HAZ1 whole entry, looked up): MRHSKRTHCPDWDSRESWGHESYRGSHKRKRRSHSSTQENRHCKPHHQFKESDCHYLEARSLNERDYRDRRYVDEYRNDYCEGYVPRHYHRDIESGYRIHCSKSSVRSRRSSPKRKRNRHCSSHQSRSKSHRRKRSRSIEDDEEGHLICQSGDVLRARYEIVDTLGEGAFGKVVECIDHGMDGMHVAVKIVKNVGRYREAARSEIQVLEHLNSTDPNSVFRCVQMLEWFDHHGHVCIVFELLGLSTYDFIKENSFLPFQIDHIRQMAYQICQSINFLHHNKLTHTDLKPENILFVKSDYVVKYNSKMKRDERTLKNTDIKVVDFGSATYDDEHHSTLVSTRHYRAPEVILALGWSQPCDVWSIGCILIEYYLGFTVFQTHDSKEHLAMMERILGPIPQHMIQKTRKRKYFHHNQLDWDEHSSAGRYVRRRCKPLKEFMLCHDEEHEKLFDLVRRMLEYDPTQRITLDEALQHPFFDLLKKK
In short: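 Clk4 25 nM, RS peptide 100 uM, ATP 1 uM, pH 7.5 Tris, 10 mM MgCl2, 2.5 mM DTT; 4.5 h RT; ATP depletion read by Kinase-Glo luminescence.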

[11] = biological target: Dual specificity protein kinase CLK4 (Homo sapiens) (UniProt Q9HAZ1); experiment: qHTS Assay for Inhibitors of CDC-like Kinase 4 (ADP-Glo Assay) (AID 1771); details: recombinant CLK4, ADP-Glo luminescence; series mostly up to 80 µM; also: nearly all actives have a fitted effect of over 70% in size; also: potency is read from the fitted curve at half-maximal effect
In short: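 Compounds are pin-transferred onto substrate mix (100 uM RS peptide, 1 uM ATP), then 25 nM Clk4 is added. After 1 hr at room temperature, ADP-Glo reagent runs 45 min, detection reagent 30 min, then luminescence is read.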

[12] = biological target: Dual specificity protein kinase CLK4 (Homo sapiens) (UniProt Q9HAZ1); experiment: qHTS Assay for Inhibitors of CDC-like Kinase 4 (ADP-FP Assay) (AID 1795); details: Transcreener ADP fluorescence polarization; series mostly up to 50 µM; also: nearly all actives have a fitted effect of over 60% in size; also: potency is read from the fitted curve at half-maximal effect
In short: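 Kinase activity was followed as ADP output, converted from fluorescence polarization with a calibration curve. Reactions ran one hour at low ATP (1 uM) with RS peptide substrate.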

[13] = biological target: Ubiquitin carboxyl-terminal hydrolase 1 (Homo sapiens) (UniProt O94782); experiment: Inhibitors of USP1/UAF1: Pilot qHTS (AID 504865); details: purified USP1/UAF1, Ub-rhodamine cleavage fluorescence; series mostly up to 54.9 µM;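 also: rhodamine fluorescence freed from ubiquitin-rhodamine substrate followed over time; top concentration of the series differs between compounds; % is scaled to controls: 0 for no effect and ±100 for the full control effect; nearly all actives have a fitted effect of over 35% in size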
Ubiquitin carboxyl-terminal hydrolase 1 (Homo sapiens), sequence (O94782 whole entry, looked up): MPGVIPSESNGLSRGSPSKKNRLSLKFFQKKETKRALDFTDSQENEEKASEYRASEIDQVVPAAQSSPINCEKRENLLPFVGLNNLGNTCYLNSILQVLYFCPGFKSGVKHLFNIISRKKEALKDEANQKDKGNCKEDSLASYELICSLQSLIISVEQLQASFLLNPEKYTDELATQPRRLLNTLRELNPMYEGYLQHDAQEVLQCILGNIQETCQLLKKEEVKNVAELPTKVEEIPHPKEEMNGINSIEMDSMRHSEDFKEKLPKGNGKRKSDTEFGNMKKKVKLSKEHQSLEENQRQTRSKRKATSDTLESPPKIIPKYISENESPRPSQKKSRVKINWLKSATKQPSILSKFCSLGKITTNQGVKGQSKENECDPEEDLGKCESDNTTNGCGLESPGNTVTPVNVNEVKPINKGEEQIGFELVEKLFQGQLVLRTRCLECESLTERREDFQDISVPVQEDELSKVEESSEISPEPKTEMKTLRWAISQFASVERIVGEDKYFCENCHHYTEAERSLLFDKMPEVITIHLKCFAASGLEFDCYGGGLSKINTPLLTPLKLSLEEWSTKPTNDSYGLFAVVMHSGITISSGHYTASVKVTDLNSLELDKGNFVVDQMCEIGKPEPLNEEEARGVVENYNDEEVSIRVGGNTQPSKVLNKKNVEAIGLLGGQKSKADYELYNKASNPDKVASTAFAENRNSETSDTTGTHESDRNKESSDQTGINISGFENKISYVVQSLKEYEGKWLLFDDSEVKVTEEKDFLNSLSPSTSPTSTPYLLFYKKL
In short: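 Enzyme-free wells gave the negative control, while test wells held 1nM USP1/UAF1 preincubated with compound for 15 min at room temperature. Ub-Rho at 150nM final started the reaction, and fluorescence at 480/540 nm was recorded kinetically.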

[14] = Primary qHTS for small molecule stabilizers of the endoplasmic reticulum resident proteome: Secreted ER Calcium Modulated Protein (SERCaMP) assay (AID 1508630); details: SH-SY5Y GLuc-SERCaMP (Gaussia luciferase released on ER calcium loss) secretion, thapsigargin, luminescence; series mostly up to 38.4 µM; also: % is scaled to controls: 0 for no effect and ±100 for the full control effect
In short: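 The SH-SY5Y reporter protocol was run at 3 concentrations up to 38.3 uM (primary) or 11 concentrations (follow-up): 16 h compound, 100 nM thapsigargin for 4 h, then extracellular luciferase luminescence.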

[15] = biological target: Cytochrome P450 1A2 (Homo sapiens) (UniProt P05177); experiment: p450-cyp1a2 (AID 410; calls by dose curve; also: potency is read from the fitted curve at half-maximal effect;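 as to activity change, negative = inhibition: -100% = full effect of reference inhibitor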); details: recombinant CYP1A2, luciferin-ME demethylation, luminescence; series mostly up to 57 µM
Cytochrome P450 1A2 (Homo sapiens), sequence (P05177 whole entry, looked up): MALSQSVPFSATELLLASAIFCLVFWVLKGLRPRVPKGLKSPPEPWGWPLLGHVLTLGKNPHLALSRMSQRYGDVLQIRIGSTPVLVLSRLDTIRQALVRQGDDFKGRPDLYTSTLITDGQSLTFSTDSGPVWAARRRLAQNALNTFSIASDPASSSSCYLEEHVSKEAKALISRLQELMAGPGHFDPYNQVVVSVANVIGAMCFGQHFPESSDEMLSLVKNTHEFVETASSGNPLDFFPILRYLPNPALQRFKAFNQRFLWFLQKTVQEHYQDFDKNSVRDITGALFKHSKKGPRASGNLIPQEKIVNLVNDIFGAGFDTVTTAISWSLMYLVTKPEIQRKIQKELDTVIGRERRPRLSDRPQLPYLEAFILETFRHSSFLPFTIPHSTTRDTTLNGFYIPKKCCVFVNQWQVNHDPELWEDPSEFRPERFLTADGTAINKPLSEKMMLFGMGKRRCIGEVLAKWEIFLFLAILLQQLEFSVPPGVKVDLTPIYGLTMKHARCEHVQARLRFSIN
In short: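 O-Demethylation of luciferin 6' methyl ether by human CYP1A2 is monitored as luciferase luminescence. Substrate sits at Km (100uM); enzyme is 20nM. Values are scaled to 57 uM furafylline as maximal inhibition.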

[16] = qHTS Assay for Identification of Small Molecule Agonists for Hypoxia Response Element Signaling Pathway (AID 914; active = well fitted activation curve with a large enough effect in the signal ratio, with a control signal flat, not every such curve was filed as active; the % refers to the signal ratio; also: potency is read from the fitted curve at half-maximal effect); details: ME-180 HRE-bla reporter, beta-lactamase ratio, CoCl2, 17 h; activation: stronger effect = higher value
In short: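 ME-180 cells carrying an HRE-driven beta-lactamase reporter were treated with compounds in a titration series plus an EC50 level of CoCl2 for 17 h at 37 degrees Celsius; CCF4 readout as the 460nm/530nm ratio gave AC50 values.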

[17] = Stat Signaling Pathway (AID 446; active = well fitted curve in either direction with a large enough effect, not every such curve was filed as active); details: ME-180 (cervical carcinoma) SIE beta-lactamase reporter, IL-6 stimulated, 5 h; at 7.69 µM (top of the series) unless noted
In short: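 Normalization used AC90 stimulation (300 pM IL-6) and AC90 inhibition (125 nM pan-JAK inhibitor at 40 pM IL-6). The underlying signal is SIE-driven beta-lactamase in ME-180 cells after 5 h IL-6 exposure with compound.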

[18] = biological target: Cytochrome P450 2C9 (Homo sapiens) (UniProt P11712); experiment: qHTS Assay for Inhibitors and Substrates of Cytochrome P450 2C9 (AID 883); details: recombinant CYP2C9, luciferin-H luminescence, 60 min; series mostly up to 57.1 µM; also: % is scaled to controls: 0 for no effect and ±100 for the full control effect; nearly all actives have a fitted effect of over 60% in size
Cytochrome P450 2C9 (Homo sapiens), sequence (P11712 whole entry, looked up): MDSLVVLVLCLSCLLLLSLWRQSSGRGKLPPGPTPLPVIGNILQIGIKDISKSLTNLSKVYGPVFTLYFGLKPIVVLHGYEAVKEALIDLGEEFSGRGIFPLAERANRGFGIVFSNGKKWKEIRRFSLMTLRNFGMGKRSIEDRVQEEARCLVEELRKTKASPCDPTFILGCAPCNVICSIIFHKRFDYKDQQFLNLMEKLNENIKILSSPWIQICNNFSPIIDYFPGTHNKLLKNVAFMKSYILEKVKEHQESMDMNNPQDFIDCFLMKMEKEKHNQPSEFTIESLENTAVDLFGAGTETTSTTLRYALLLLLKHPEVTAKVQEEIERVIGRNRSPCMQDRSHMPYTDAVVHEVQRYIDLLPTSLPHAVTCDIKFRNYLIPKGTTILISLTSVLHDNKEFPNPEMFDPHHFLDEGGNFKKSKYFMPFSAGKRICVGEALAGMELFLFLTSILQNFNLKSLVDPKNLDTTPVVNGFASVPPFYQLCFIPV
In short: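 Inhibition of CYP2C9 is scored as loss of luminescence, with 57uM sulphaphenazole defining 100% inhibition. Substrate Luciferin-H is used at 100uM, equal to its KM; enzyme at 10nM in 25mM KPO4, 60 min at 37C with NADPH regeneration.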

[19] = biological target: Cytochrome P450 3A4 (Homo sapiens) (UniProt P08684); experiment: qHTS Assay for Inhibitors and Substrates of Cytochrome P450 3A4 (AID 884); details: recombinant CYP3A4, Luciferin-PPXE luminescence; series mostly up to 57.1 µM; also: % is scaled to controls: 0 for no effect and ±100 for the full control effect; nearly all actives have a fitted effect of over 50% in size
In short: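 Luminescent readout of luciferin produced by CYP3A4 (20 nM) dealkylation of Luciferin-PPXE, 25 uM (its KM). NADPH-driven reaction ran 60 min at RT after 10 min compound preincubation; data scaled to 57 uM ketoconazole as 100% inhibition.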

[20] = measured here: cell count channel max response
[21] = measured here: lipid channel max response

Cc1nc2cnc(N3CCOCC3)nc2n(C2CC2)c1=O
18%: max response [9, 20]
inactive: Potency [1] > 11.4 µM | activity change, negative = inhibition [2] -11.6% | activity change, negative = inhibition [3] -11.7% | Potency [4] > 9.22 µM | Potency [5] > 46 µM | outcome [6] | Potency [7] | Potency [8] | activity change, negative = inhibition [9] 7% | Potency [10] | Potency [11] | Potency [12] | Potency [13] | Potency [14]
23.9%: max response [9, 21]

COCCn1c(=O)c(-c2ccc(Cl)cc2)nc2cnc(Nc3ccccc3)nc21
10.8%: max response [9, 20]
12.1%: max response [9, 21]
active: Potency [15] 20 µM | Potency [16] 2.51 µM
inactive: Potency [1] > 11.4 µM | Potency [4] > 9.22 µM | Potency [5] > 46 µM | outcome [6] | Potency [7] | activity change, negative = inhibition [9] 3.97% | Potency [10] | Potency [11] | Potency [12] | Potency [13] | Potency [14]

O=c1cnc2cnc(Nc3ccccc3)nc2n1C1CC1
inactive: Potency [1] > 11.4 µM | activity change, negative = inhibition [2] -23.3% | activity change, negative = inhibition [3] -2.7% | activity, negative = inhibition [17] -21.3% | Potency [4] > 9.22 µM | Potency [5] > 46 µM | Potency [8] | activity change, negative = inhibition [9] -0.874% | Potency [13] | Potency [14]
4.87%: max response [9, 20]
active: Potency [10] 2 µM | Potency [11] 2.51 µM | Potency [12] 1.58 µM
2.12%: max response [9, 21]

CN(C)Cc1ccccc1-c1nc(NC2CCNCC2)c2ccccc2n1
8.01%: max response [9, 20]
7.24%: max response [9, 21]
inactive: Potency [1] > 11.4 µM | activity change, negative = inhibition [2] 24.8% | activity change, negative = inhibition [3] -15% | Potency [4] > 46 µM | Potency [5] > 46 µM | outcome [6] | Potency [7] | activity change, negative = inhibition [9] 2.42% | Potency [10] | Potency [11] | Potency [12] | Potency [13] | Potency [14]

CN(C)c1ncc2nc(-c3ccc(F)cc3)c(=O)n(Cc3ccc(F)cc3)c2n1
inactive: Potency [1] > 11.4 µM | Potency [15] | Potency [5] > 46 µM | outcome [6] | Potency [7] | Potency [18] | Potency [19] | activity change, negative = inhibition [9] 5.32% | Potency [10] | Potency [11] | Potency [12] | Potency [13] | Potency [14]
25.7%: max response [9, 21]
active: Potency [16] 3.16 µM
19.6%: max response [9, 20]

COc1ccc(-c2nc3cnc(N4CCOCC4)nc3n(-c3ccccc3)c2=O)cc1
22%: max response [9, 20]
21.4%: max response [9, 21]
inactive: activity change, negative = inhibition [2] 25.7% | activity change, negative = inhibition [3] 23.9% | activity, negative = inhibition [17] 13.1% | Potency [4] > 9.22 µM | Potency [5] > 46 µM | outcome [6] | Potency [7] | activity change, negative = inhibition [9] 1.08% | Potency [10] | Potency [11] | Potency [12] | Potency [13] | Potency [14]
